# From PubChem BioAssay AID463195 (Sanford-Burnham Center for Chemical Genomics, 2010)
# Hit rate of the full screen: of about 330,000 compounds, about 4,600 (1.4%) were called active.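 How the source made its calls: active means inhibition of 40% or more at the single tested concentration; inactive means the rest.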 The full list was thinned out, with actives kept by preference.
# Assay: growth inhibitors of isogenic TIM10 control yeast, primary screen, counter-screen for tim10-1 yeast inhibitor project, luminescence, uHTS (AID 463195);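 further: wild-type TIM10 isogenic control strain grown at permissive 25 °C; 0% = DMSO yeast wells and 100% = minimal medium wells without yeast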
# Conditions: S. cerevisiae TIM10 strain growth, BacTiter-Glo luminescence, 24 h; at 10 µM; hits give high values
row,SMILES,inhibition
1,Cc1ccc(NC(=O)c2ccc(Oc3ncccn3)cc2)cc1,9.43% (inactive)
2,Cc1cc(C)nc(SCC(=O)N(C)C)n1,-9.49% (inactive)
3,O=C(c1cc(COc2cccc(C(F)(F)F)c2)on1)N1CCSCC1,19.8% (inactive)
4,Cc1ccc(Cl)cc1NC(=O)C1CCCN(c2cnccn2)C1 (centres undefined),5.02% (inactive)
5,COC(=O)c1ccc(/C=C2/C(=O)Oc3ccccc32)cc1,25.7% (inactive)
6,CCOC(=O)C1=C(C)N=c2s/c(=C\C(=O)OC)c(=O)n2C1c1ccc(OC)cc1 (centres undefined),61.5% (active)
7,O=C(/C=C/Nc1ccccc1)c1cnc(-c2ccccc2)s1,3.58% (inactive)
8,COc1cc(NS(=O)(=O)c2ccc3ccccc3c2)c2ncccc2c1,9.71% (inactive)
9,Cc1cc(Cl)nc(NC(=O)Nc2cccc(Cl)c2)n1,3.22% (inactive)
10,CSC(=S)N/N=C/c1c[nH]c2ccccc12,43.5% (active)
11,Cc1ccc(NC(=S)N/N=C2/CCCc3c(C)cc(C)cc32)cc1,-3.6% (inactive)
12,O=c1oc2ccccc2c(NC2CCCCC2)c1NS(=O)(=O)c1ccc(Cl)cc1,21.4% (inactive)
13,Cc1cc(=O)n2nc(N3CCCC(C(=O)N4CCN(C)CC4)C3)sc2n1 (centres undefined),2.79% (inactive)
14,COc1ccccc1OCCC(=O)OCC(=O)NCc1ccccc1,9.81% (inactive)
15,Cc1nn(Cc2ccccc2Cl)c(C)c1NC(=O)Cn1nc([N+](=O)[O-])c(Cl)c1C,2.84% (inactive)
16,COc1ccc(C(=O)Nc2cc(C)c(NC(=O)c3ccccc3OC)cn2)cc1,14.6% (inactive)
17,O=C(NCCN1C(=O)S/C(=C\c2cccnc2)C1=O)c1cccc(OC(F)F)c1,43.2% (active)
18,CC1(C)CC(=O)C=C(NCCN2CCNCC2)C1,5.33% (inactive)
19,Cc1ccc(S(=O)(=O)N2CCOCC2)cc1C(=O)NC(=S)N(Cc1ccccc1)C(C)C,15.5% (inactive)
20,CCOC(=O)c1ccc2[nH]c3c(c2c1)CCCC3NC=O (centres undefined),16.6% (inactive)
21,O=C(Nc1ccc(Br)cn1)c1ccc([N+](=O)[O-])cc1Cl,14.3% (inactive)
22,CCc1ccccc1NC(=O)CSc1nnc([C@@H](NC(=O)OC(C)(C)C)C(C)C)o1,12.6% (inactive)
23,O=C(CN1CCN(S(=O)(=O)c2ccc3ccccc3c2)CC1)NC(=O)NC1CCCCC1,44.2% (active)
24,Cn1c(=O)cc(OCCCC(=O)N2CCN(c3ccccn3)CC2)c2ccccc21,13.5% (inactive)

row,SMILES,inhibition
1,NS(=O)(=O)c1ccc(CCNC(=O)CCCn2c(SCC(=O)N3CCCC3)nc3ccsc3c2=O)cc1,-3.82% (inactive)
2,CC(C)CNC(=S)Nc1ccc(F)cc1,8.49% (inactive)
3,Cn1c(SCc2ccc(F)cc2)nnc1-c1ccncc1,-15.7% (inactive)
4,Cc1onc(-c2ccccc2Cl)c1C(=O)OCC(=O)c1ccccc1,23.4% (inactive)
5,CC(=O)c1ccc(Oc2cc(C)nc(-n3nc(C)cc3C)n2)cc1,17.9% (inactive)
6,CCn1c(CSCc2c(Cl)cccc2Cl)n[nH]c1=S,53.7% (active)
7,COc1ccc(Cl)cc1NC(=O)CN(C)CC(=O)Nc1ccc2c(c1)OCO2,-6.17% (inactive)
8,CCOCCn1[nH]c2ccccc2c1=O,2.98% (inactive)
9,COc1c(N2CCN(C(=S)Nc3ccccc3F)C(C)C2)c(F)cc2c(=O)c(C(=O)O)cn(C3CC3)c12 (centres undefined),2.41% (inactive)
10,C=CCNC(=S)NNC(=O)COc1c(Cl)cc(Cl)cc1Cl,57.7% (active)
11,Cc1nnc(SC(C(=O)Nc2cc(Cl)cc(Cl)c2)c2ccccc2)[nH]c1=O (centres undefined),14.3% (inactive)
12,CC1=C/C(=N\OS(=O)(=O)c2ccccc2)C=CC1=O,69.4% (active)
13,O=C(O)C1C2CC2CN1C(=O)c1ccc(Cl)cc1Cl (centres undefined),-17.4% (inactive)
14,COC(C[C@H](O)CC(=O)[C@@H](C)OCc1ccccc1)OC,8.38% (inactive)
15,Cc1ccc(CN(N=Nc2nonc2N)c2nonc2N)c(C)c1,36.7% (inactive)
16,O=C(CSc1nc(O)c(Cc2ccccc2)c(=O)[nH]1)Nc1nc2c(s1)CCCC2,-0.307% (inactive)
17,O=C(Nc1ccncc1)c1ccc(Cl)c([N+](=O)[O-])c1,-47.9% (inactive)
18,O=C(ON=C1CCN(S(=O)(=O)c2ccccc2)CC1)c1ccc(Cl)cc1,48% (active)
19,Cc1ccc(C(=O)Nc2ccc(NC(=O)c3cccs3)cc2)c(C)c1,-11.8% (inactive)
20,COCCN1C(=O)c2oc3c(C)cc(C)cc3c(=O)c2C1c1cccc(O)c1 (centres undefined),-2.19% (inactive)
21,N#C/C(=C\c1ccccc1C(F)(F)F)C(=O)Nc1ccccc1F,47.5% (active)
22,C/C(=N/NC(=S)Nc1ccccc1)c1ccc2c(c1)OCO2,43.2% (active)
23,COc1ccc(C(=O)Nc2ccccc2C(=O)N/N=C/c2ccccc2OC)cc1,64.2% (active)
24,Cc1c(/C=N\NC(=O)c2cc3ccccc3o2)c2ccccc2n1C,8.19% (inactive)

row,SMILES,inhibition
1,Cn1cccc1Cc1nnc(SCC(=O)NCCc2ccccc2)n1-c1ccc(F)cc1,10.2% (inactive)
2,CC1CCC2CCCCC2N1C(=O)c1cc([N+](=O)[O-])cc([N+](=O)[O-])c1 (centres undefined),40.2% (active)
3,O=C1CC(N2CCN(c3ccc(F)cc3)CC2)C(=O)N1c1ccccc1 (centres undefined),-7.52% (inactive)
4,CCN(/N=C/c1ccccc1)c1cc(=O)n(C)c(=O)[nH]1,19.2% (inactive)
5,O=C(CCNC(=O)c1ccc(Br)cc1)Nc1cccc(S(=O)(=O)N2CCCCC2)c1,-7.56% (inactive)
6,Cc1ccc(N2C(=O)C3C4C=CC(CC4)C3C2=O)cc1Br (centres undefined),0.46% (inactive)
7,COc1ccc(C(=O)Nc2ccccc2C(=O)N2CCN(c3ccccc3)CC2)cc1,14.5% (inactive)
8,COc1ccc(NC(=O)/C(Cl)=C(/Cl)S(=O)Cc2ccc(C)cc2)cn1 (centres undefined),57.6% (active)
9,O=C(NOCc1ccccc1)c1cccc([N+](=O)[O-])c1,0.85% (inactive)
10,NC(=O)C[n+]1cccc(C(N)=O)c1,13.2% (inactive)
11,O=C(NC(=S)Nc1cccc2c(O)cccc12)c1cccc(Br)c1,20.4% (inactive)
12,Cc1ccc(C(=O)Nc2ccc(C)c(S(=O)(=O)N(C)C)c2)s1,10.9% (inactive)
13,COc1cccc(NC(C)=[N+](C)CCNS(=O)(=O)c2ccc(Cl)cc2)c1,-4.11% (inactive)
14,COc1cccc(NC(=S)N(CCc2c(C)[nH]c3ccccc23)Cc2ccco2)c1,15.9% (inactive)
15,Nc1ccccc1SC(C[N+](=O)[O-])c1ccccc1 (centres undefined),59.3% (active)
16,COc1cccc(NC(=O)C(=O)c2cn(CC(=O)N3CCOCC3)c3ccccc23)c1,11.5% (inactive)
17,O=S(=O)(NN=C1CCCCCCC1)c1ccc(Br)cc1,17.3% (inactive)
18,CC1=NN(C(N)=S)C(=O)C1N=Nc1cc(Cl)ccc1Cl (centres undefined),28.1% (inactive)
19,CC(=O)Nc1cccc(OCC(=O)/C=C2\N(C)c3ccccc3C2(C)C)c1,14.8% (inactive)
20,Cc1ccc(C(C[N+](=O)[O-])c2c(C)cc3ccccn23)cc1 (centres undefined),21.6% (inactive)
21,Cc1cc(C)c(S(=O)(=O)N2CCC(C(=O)OCc3c(C)noc3C)CC2)c(C)c1,8.76% (inactive)
22,CC(=O)Cc1nsc(NC(=O)c2ccc(Cl)cc2Cl)n1,45.2% (active)
23,Cc1c(CC(=O)N2CCN(C(=O)C3COc4ccccc4O3)CC2)c(=O)oc2c(O)c(O)ccc12 (centres undefined),14.5% (inactive)
24,COc1cc(SC)ccc1C(=O)NNC(=O)C1COc2ccccc2O1 (centres undefined),-2.79% (inactive)

row,SMILES,inhibition
1,Clc1cccc(-c2nc(NCC3CCCO3)c3ccccc3n2)c1 (centres undefined),26.8% (inactive)
2,CCN(CC)CCN(C(=O)c1cc(Cl)sc1Cl)c1nc2cc3c(cc2s1)OCO3,23.3% (inactive)
3,CCC(C)(C)n1nnnc1CN1CCN(c2nc3ccc(C)cc3cc2C#N)CC1,41.5% (active)
4,Cn1c(Nc2ccccc2)cc(=O)n(C)c1=O,0.045% (inactive)
5,O/N=C(\c1ccc2c(c1)OCCO2)C1CCCCC1,3.12% (inactive)
6,CCc1ccc(C(CNc2nc(C(F)(F)F)nc3ccccc23)N(C)C)cc1 (centres undefined),9.55% (inactive)
7,Cc1ccc(/C=N/NC(=O)c2cc3ccccc3cc2O)o1,16.7% (inactive)
8,CCOC(=O)C(=CNc1cccc(C)n1)C(=O)OCC,-4.77% (inactive)
9,CSc1ccc(CN(C)CC(=O)NCc2ccc(F)cc2)cc1,-1.15% (inactive)
10,COC(=O)c1cccc(N2C(=O)C3C4C=CC(CC4)C3C2=O)c1 (centres undefined),-2.62% (inactive)
11,Cn1c(=O)c2c(nc(NCCNC(=O)c3ccco3)n2Cc2ccccc2F)n(C)c1=O,-1.93% (inactive)
12,C=CS(=O)c1sc(Cl)c(N2CCOCC2)c1[N+](=O)[O-] (centres undefined),67.8% (active)
13,Cc1cc(C)n(CC(O)CN(c2ccccc2)S(=O)(=O)c2ccc3ccccc3c2)n1 (centres undefined),48% (active)
14,Cc1cccc(-n2ncc3c(=O)[nH]c(SCC(=O)Nc4cc(C)on4)nc32)c1,-12.1% (inactive)
15,CC(=O)c1c(OCC(=O)N(C)C2CCCCC2)ccc2c(C)cc(=O)oc12,5.61% (inactive)
16,Cc1cc(C(C)(C)C)cc(C)c1N,-4.47% (inactive)
17,COc1ccc(CNC(=O)/C(C#N)=C/c2cccc(OC)c2OC)cc1,70.4% (active)
18,Cc1c(NC(=O)C(C)OC(=O)c2c3c(nc4ccccc24)CCC(C)C3)c(=O)n(-c2ccccc2)n1C (centres undefined),-6.65% (inactive)
19,O=S(=O)(c1cccc(-c2cn3ccccc3n2)c1)N1CCCC1,9% (inactive)
20,Cn1nccc1/C=N\NC(=O)c1ccc(Cl)cc1,-2.29% (inactive)
21,O=C(NCc1ccc2c(c1)OCO2)c1sccc1Br,9.81% (inactive)
22,Cc1cc(C)c2c(-c3ccc(F)cc3)c(C#N)c(=O)n(C)c2n1,11.3% (inactive)
